From PubChem BioAssay (NCI)
“And” between values parts separate entries of the source, which are not always exact repeats. Identical values can stand only once. This is part of a sample that, as a whole, favours compounds with a hit. Of some 83,000 tested, about 20% had one in any assay.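 Step 1: grow cells in 96-well plates. Step 2: add test compound at a single concentration. Step 3: incubate 48 h. Step 4: record percent growth.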 A number with no mark means an inactive call. The source made the active and inactive calls. How the source made its calls: active means growth percent below 10; inactive means the rest.

Key:
Assay in all cases: NCI-60 one-dose screen, 48 h (100 = growth as untreated, 0 = no growth, -100 = all killed)
DU-145 prostate = test system: DU-145 prostate
K-562 leukemia = test system: K-562 leukemia
MALME-3M melanoma = test system: MALME-3M melanoma
MDA-MB-231 breast = test system: MDA-MB-231 breast
RXF 393 renal = test system: RXF 393 renal
SF-268 CNS = test system: SF-268 CNS
SF-295 CNS = test system: SF-295 CNS
SF-539 CNS = test system: SF-539 CNS
UACC-257 melanoma = settings: 10 µM unless noted
M14 melanoma = test system: M14 melanoma

`CN(C)C(=O)c1ccc(SC(=S)NCc2ccccc2)cc1` gave a growth (DU-145 prostate; 10 µM) of 111%, a growth (DU-145 prostate; 100 µM) of 10.1% and a growth (K-562 leukemia; 10 µM) of 82.6%. The growth (K-562 leukemia; 100 µM) was 3.9% (active), the growth (MALME-3M melanoma; 10 µM) was 108% and the growth (MALME-3M melanoma; 100 µM) was -12.7% (active). For the same compound, the growth (MDA-MB-231 breast; 10 µM) was 109%, the growth (MDA-MB-231 breast; 100 µM) was 13.3% and the growth (RXF 393 renal; 10 µM) was 108%. For the same compound, the growth (RXF 393 renal; 100 µM) was -72.4% (active), the growth (SF-268 CNS; 10 µM) was 124% and the growth (SF-268 CNS; 100 µM) was 50.2%. For the same compound, the growth (SF-295 CNS; 10 µM) was 119%, the growth (SF-295 CNS; 100 µM) was 26.3% and the growth (SF-539 CNS; 10 µM) was 102%. The growth (SF-539 CNS; 100 µM) was -62.3% (active), the growth (UACC-257 melanoma) was 18.4% [100 µM] and the growth (M14 melanoma; 10 µM) was 103%. For the same compound, the growth (M14 melanoma; 100 µM) was -42% (active).

`CN(Cc1cnc2nc(N)nc(N)c2n1)c1ccc(C(=O)NC(CCC(=O)O)C(=O)O)cc1` (stereo not drawn) gave a growth (DU-145 prostate; 10 µM unless noted) of 26.7%, a growth (K-562 leukemia; 10 µM unless noted) of 18.7% and a growth (MALME-3M melanoma; 10 µM unless noted) of 43.8%. It also gave a growth (MDA-MB-231 breast; 10 µM unless noted) of 82.8%, a growth (RXF 393 renal; 10 µM unless noted) of 46.1% and a growth (SF-268 CNS; 10 µM unless noted) of 25.5%. For the same compound, the growth (SF-295 CNS; 10 µM unless noted) was 20%, the growth (SF-539 CNS; 10 µM unless noted) was 22.2% and the growth (UACC-257 melanoma) was 53%. The growth (M14 melanoma; 10 µM unless noted) was 10.9%.

In the case of `O=Nc1ccccc1N=O`, the growth (DU-145 prostate; 10 µM unless noted) is reported as 91.2%, the growth (K-562 leukemia; 10 µM unless noted) is reported as 76.4% and the growth (MALME-3M melanoma; 10 µM unless noted) is reported as 74.9%. The growth (MDA-MB-231 breast; 10 µM unless noted) was 95.8%, the growth (RXF 393 renal; 10 µM unless noted) was 101% and the growth (SF-268 CNS; 10 µM unless noted) was 89.4%. For the same compound, the growth (SF-295 CNS; 10 µM unless noted) was 85.9%, the growth (SF-539 CNS; 10 µM unless noted) was 76.2% and the growth (UACC-257 melanoma) was 80.9%. The growth (M14 melanoma; 10 µM unless noted) was 81.7%.

In the case of `Nc1ncnc2c1ncn2C1OC(CO)C(O)C1O` (stereo not drawn), the growth (DU-145 prostate; 10 µM unless noted) is reported as 116% and 47.5% and 106%, the growth (K-562 leukemia; 10 µM unless noted) is reported as 93.5% and 26.1% and 116% and the growth (MALME-3M melanoma; 10 µM unless noted) is reported as 147% and 107% and 128%. For the same compound, the growth (MDA-MB-231 breast; 10 µM unless noted) was 122% and 52.5% and 113%, the growth (RXF 393 renal; 10 µM unless noted) was 115% and 103% and the growth (SF-268 CNS; 10 µM unless noted) was 106% and 121% and 102%. The growth (SF-295 CNS; 10 µM unless noted) was 105% and 104% and 100%, the growth (SF-539 CNS; 10 µM unless noted) was 109% and 98% and 91.5% and the growth (UACC-257 melanoma) was 84.9% and 124% and 105%. The growth (M14 melanoma; 10 µM unless noted) was 111% and 115%.

In the case of `CC(C)(C)CC(C)(C)c1ccc(OCCSC(=N)N)cc1`, the growth (DU-145 prostate; 10 µM unless noted) is reported as 72.4%, the growth (K-562 leukemia; 10 µM unless noted) is reported as 0.322% (active) and the growth (MALME-3M melanoma; 10 µM unless noted) is reported as -0.257% (active). The growth (MDA-MB-231 breast; 10 µM unless noted) was -7.07% (active), the growth (RXF 393 renal; 10 µM unless noted) was 60.8% and the growth (SF-268 CNS; 10 µM unless noted) was 55%. The growth (SF-295 CNS; 10 µM unless noted) was -34.7% (active), the growth (SF-539 CNS; 10 µM unless noted) was -6.57% (active) and the growth (UACC-257 melanoma) was 76.7%. For the same compound, the growth (M14 melanoma; 10 µM unless noted) was -48.5% (active).

For `COC(=O)[C@@]12OC[C@]34[C@H]([C@@H](O)[C@@H]1O)[C@@]1(C)[C@H](O)C(=O)C=C(C)[C@@H]1C[C@H]3OC(=O)C(OC(C)=O)[C@@H]24` (stereo partly drawn), the growth (DU-145 prostate; 10 µM unless noted) was -64.4% (active), the growth (K-562 leukemia; 10 µM unless noted) was -60% (active) and the growth (MALME-3M melanoma; 10 µM unless noted) was -70.1% (active). For the same compound, the growth (MDA-MB-231 breast; 10 µM unless noted) was -39.5% (active), the growth (RXF 393 renal; 10 µM unless noted) was -63.6% (active) and the growth (SF-268 CNS; 10 µM unless noted) was -31.2% (active). For the same compound, the growth (SF-295 CNS; 10 µM unless noted) was -53.9% (active), the growth (SF-539 CNS; 10 µM unless noted) was -36.7% (active) and the growth (UACC-257 melanoma) was -54.4% (active). For the same compound, the growth (M14 melanoma; 10 µM unless noted) was -84.9% (active).

`Cc1cc(C(C)(CC(C)C)c2ccc(O)c(C)c2)ccc1O` gave a growth (DU-145 prostate; 10 µM unless noted) of 112%, a growth (K-562 leukemia; 10 µM unless noted) of 97.1% and a growth (MALME-3M melanoma; 10 µM unless noted) of 109%. For the same compound, the growth (MDA-MB-231 breast; 10 µM unless noted) was 88%, the growth (RXF 393 renal; 10 µM unless noted) was 93% and the growth (SF-268 CNS; 10 µM unless noted) was 104%. The growth (SF-295 CNS; 10 µM unless noted) was 97.8%, the growth (SF-539 CNS; 10 µM unless noted) was 96.6% and the growth (UACC-257 melanoma) was 84.8%. The growth (M14 melanoma; 10 µM unless noted) was 94.2%.

With `O=C(Nc1c(Cl)cccc1Cl)Oc1cccc2cccnc12` the growth (DU-145 prostate; 10 µM) was 82.5%, the growth (DU-145 prostate; 100 µM) was 49.1% and the growth (K-562 leukemia; 10 µM) was 11.3%. It also gave a growth (K-562 leukemia; 100 µM) of 11.1%, a growth (MALME-3M melanoma; 10 µM) of 52.8% and a growth (MALME-3M melanoma; 100 µM) of 47.5%. It also gave a growth (MDA-MB-231 breast; 10 µM) of 49.5%, a growth (MDA-MB-231 breast; 100 µM) of 20.4% and a growth (RXF 393 renal; 10 µM) of 73.3%. For the same compound, the growth (RXF 393 renal; 100 µM) was 64.4%, the growth (SF-268 CNS; 10 µM) was 51.4% and the growth (SF-268 CNS; 100 µM) was 21.7%. For the same compound, the growth (SF-295 CNS; 10 µM) was -11.3% (active), the growth (SF-295 CNS; 100 µM) was 19.6% and the growth (SF-539 CNS; 10 µM) was 28.2%. The growth (SF-539 CNS; 100 µM) was 22.9%, the growth (UACC-257 melanoma) was -8.59% [100 µM] (active) and the growth (M14 melanoma; 10 µM) was 40%. For the same compound, the growth (M14 melanoma; 100 µM) was 12.3%.

In the case of `Cc1ccc2c(ccc3c[n+]4c5ccccc5ccc4n32)c1`, the growth (DU-145 prostate; 10 µM unless noted) is reported as 20.7%, the growth (K-562 leukemia; 10 µM unless noted) is reported as 6.39% (active) and the growth (MALME-3M melanoma; 10 µM unless noted) is reported as -45.5% (active). For the same compound, the growth (MDA-MB-231 breast; 10 µM unless noted) was 19.6%, the growth (RXF 393 renal; 10 µM unless noted) was 28.9% and the growth (SF-268 CNS; 10 µM unless noted) was 1.4% (active). For the same compound, the growth (SF-295 CNS; 10 µM unless noted) was -1.86% (active), the growth (SF-539 CNS; 10 µM unless noted) was -3.04% (active) and the growth (UACC-257 melanoma) was -36% (active). For the same compound, the growth (M14 melanoma; 10 µM unless noted) was 2.99% (active).
